High-throughput results deposited in PubChem BioAssay by National Center for Advancing Translational Sciences (NCATS).
An excerpt weighted towards active compounds, which were near 16% of everything screened.
DT40 TDP1 CPT = qHTS for Inhibitors of human tyrosyl-DNA phosphodiesterase 1 (TDP1): qHTS in cells in presence of CPT. chicken DT40 Tdp1-/-;hTDP1 cells + 20 nM CPT, ATP luminescence, 48 h. Potency, µM (top dose mostly 46.2 µM), hits mostly inhibitors. 420,000 compounds, 12% hits. AID 686979, 2013; further: nearly all actives have a fitted effect of over 55% in size
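Chicken DT40 Tdp1-/- cells stably complemented with human TDP1 were seeded at 400 cells/well in medium containing 20 nM camptothecin, exposed to pin-transferred compounds, and grown at 37 °C for at least 48 hr. Viability was read as ATP luminescence.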
DT40 TDP1 no CPT = qHTS for Inhibitors of human tyrosyl-DNA phosphodiesterase 1 (TDP1): qHTS in cells in absence of CPT; DT40 Tdp1-/- hTDP1 cells, no CPT, ATP luminescence, 48 h; 420,000 compounds, 15% hits; Potency, µM (series often up to 46.2 µM), most hits filed as inhibitors; further: nearly all actives have a fitted effect of over 55% in size
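Chicken DT40 Tdp1-/- cells stably complemented with human TDP1 were seeded at 400 cells/well with DMSO in place of 20 nM camptothecin. After compound pinning, cells grew at least 48 hr at 37 °C; viability read by CellTiter-Glo luminescence.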
miR-21 reporter = qHTS Assay for Modulators of miRNAs and/orActivators of miR-21; AID 2288, 2010; 340,000 tested, under 10 active; HeLa miR-21 FLuc reporter, luciferase, 48 h; Potency, µM (highest dose often 38.3 µM), hits mostly activators;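 further: miR-21 action dims this reporter so a rising signal means less miR-21 action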
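HeLa cells stably expressing CMV-driven firefly luciferase with a downstream miR-21 binding sequence, endogenously expressing miR-21, were treated with titrations (up to about 40uM final) for 48 hours at 37 degree Celsius. Luciferase luminescence was read after lysis.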
TDP1 inh = qHTS Assay for Inhibitors of Tyrosyl-DNA Phosphodiesterase (TDP1) | Tyrosyl-DNA phosphodiesterase 1 (Homo sapiens), Q9NUW8 | recombinant TDP1, AlphaScreen DNA substrate cleavage | Potency, µM (top dose mostly 130 µM), most hits filed as inhibitors | 350,000 compounds, 0.28% hits; further: nearly all actives have a fitted effect of over 40% in size
Target sequence (Q9NUW8 whole entry, looked up): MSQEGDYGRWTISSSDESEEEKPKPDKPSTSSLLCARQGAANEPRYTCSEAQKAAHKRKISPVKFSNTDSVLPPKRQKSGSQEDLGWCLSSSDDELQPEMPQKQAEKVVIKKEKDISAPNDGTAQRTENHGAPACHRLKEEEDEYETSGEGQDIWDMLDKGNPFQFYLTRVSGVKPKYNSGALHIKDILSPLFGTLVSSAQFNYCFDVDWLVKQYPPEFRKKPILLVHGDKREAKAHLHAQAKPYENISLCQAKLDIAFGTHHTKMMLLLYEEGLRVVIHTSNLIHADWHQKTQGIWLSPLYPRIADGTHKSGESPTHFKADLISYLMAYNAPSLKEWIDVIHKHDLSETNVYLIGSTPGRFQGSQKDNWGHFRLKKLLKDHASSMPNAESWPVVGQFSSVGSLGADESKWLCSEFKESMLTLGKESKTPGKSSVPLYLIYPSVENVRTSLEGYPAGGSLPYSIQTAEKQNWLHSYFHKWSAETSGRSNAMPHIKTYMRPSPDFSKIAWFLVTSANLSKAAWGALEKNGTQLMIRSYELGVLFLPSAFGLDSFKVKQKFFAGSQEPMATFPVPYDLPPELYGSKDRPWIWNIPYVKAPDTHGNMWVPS
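AlphaScreen read-out: signal falls as enzyme removes the 3' tyrosine-FITC from a 5'-biotinylated DNA oligo (15 nM, 5 min, RT). Enzyme was E. coli-made recombinant Tdp1 at 1 nM, exposed to compound for 15 min beforehand; beads 10 ug/ml, 10 min.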
uPA generation = qHTS for Inhibitors of Cell Surface uPA Generation; 330,000 compounds, 0.31% hits; cell surface uPA generation assay, qHTS; Potency, µM (highest dose often 38.3 µM), most hits filed as inhibitors; active means well fitted inhibition curve with a large enough effect; inconclusive means small, poorly fitted or top-dose-only effect; inactive means no such curve, though single readings can be large or run the other way; tested in mouse RAW 264.7 cells; further: nearly all actives have a fitted effect of over 55% in size
Each line names hits and unclear results; the compound was inactive in the other large screens. Unless noted, the call rests on the fitted dose curve; in most records, active means well fitted curve in the direction sought with a large enough effect; inconclusive means small, poorly fitted or top-dose-only effect, or another doubt; inactive means no such curve, though single readings can be large; an effect the other way counts as inactive or inconclusive.

COc1ccc(C2=NOC(C(=O)NCc3ccccn3)C2)cc1 (stereo not drawn)	none
Cc1ccc(S(=O)(=O)N2CC3(O)CN(C(=O)OC(C)C)N(C(=O)OC(C)C)CC3(OC(=O)NC3CCCC3)C2)cc1 (stereo not drawn)	DT40 TDP1 CPT inconclusive, DT40 TDP1 no CPT 23.1µM (no result: miR-21 reporter, TDP1 inh, uPA generation)
CCN(CC)c1ccc(NC(=O)C2CCN(S(=O)(=O)c3c(C)noc3/C=C/c3ccccc3F)CC2)c(C)c1	DT40 TDP1 CPT 21µM, DT40 TDP1 no CPT 16µM (no result: uPA generation)
CN(c1ccccc1)S(=O)(=O)c1cccc(NC(=O)c2ccc(=O)[nH]c2)c1	DT40 TDP1 CPT inconclusive, DT40 TDP1 no CPT inconclusive (no result: miR-21 reporter)
Cc1csc2cc(-c3cccc([N+](=O)[O-])c3)c(-c3cccc([N+](=O)[O-])c3)c[n+]12	none
COc1cc(NS(=O)(=O)c2ccc(OC)c(C)c2C)c(OC)cc1Cl	DT40 TDP1 CPT 4.6µM, DT40 TDP1 no CPT 3.3µM
Cc1cccc(C)c1NC(=O)CN1CCNCC1	none
O=S1(=O)CCN(C2CCCC2)CC1	none (no result: miR-21 reporter, TDP1 inh, uPA generation)
N#Cc1ccccc1COC(=O)c1ccc2c(c1)OCO2	DT40 TDP1 no CPT inconclusive (no result: miR-21 reporter)
CC(C)OC(=O)c1cc2c(ccn2C)n1CC(=O)N(Cc1ccccc1)c1ccc(F)cc1	DT40 TDP1 CPT 16µM, DT40 TDP1 no CPT 21µM
Cc1cc2[nH]c3c(c[n+](C)c4ccccc34)c2cc1C	DT40 TDP1 no CPT 1.6µM, miR-21 reporter inconclusive, uPA generation inconclusive
O=C(/C=C/c1ccc(F)cc1)NCCCN1CCN(CCCNC(=O)/C=C/c2ccc(F)cc2)CC1	DT40 TDP1 CPT inconclusive, DT40 TDP1 no CPT 26µM
O=C(N/N=C/c1ccccn1)c1cc([N+](=O)[O-])cc([N+](=O)[O-])c1	DT40 TDP1 CPT inconclusive, DT40 TDP1 no CPT 20.6µM
COC(=O)c1c(C)[nH]c(C(=O)OC(C)C(=O)N(C)C2CCCCC2)c1C (stereo not drawn)	DT40 TDP1 CPT inconclusive, DT40 TDP1 no CPT 16µM (no result: miR-21 reporter, TDP1 inh)
O=C(NC1CCCCC1)C(c1ccc(F)cc1)N(Cc1ccccc1)C(=O)CN1C(=O)c2ccccc2S1(=O)=O (stereo not drawn)	DT40 TDP1 CPT 21µM, DT40 TDP1 no CPT 21µM
COc1ccc(C(=O)C2CCCN(Cc3c[nH]c4ccccc34)C2)c(OC)c1 (stereo not drawn)	DT40 TDP1 CPT 7.3µM, DT40 TDP1 no CPT 9.2µM (no result: TDP1 inh)
O=C1NC(=S)NC1(c1ccccc1)c1ccccc1	none (no result: miR-21 reporter, TDP1 inh)
CCCN1C(=O)C(O)(CC(=O)c2ccc(C(C)C)cc2)c2ccccc21 (stereo not drawn)	DT40 TDP1 CPT inconclusive, DT40 TDP1 no CPT inconclusive (no result: TDP1 inh, uPA generation)
Cc1c(Cl)cccc1NC(=O)CN1C(=O)COc2ccc(S(=O)(=O)N3CCCCCC3)cc21	DT40 TDP1 CPT 16µM, DT40 TDP1 no CPT inconclusive (no result: uPA generation)
NC(=O)CC(NC(=O)c1ccccc1)c1ccc(NCc2ccc(F)c(F)c2)c([N+](=O)[O-])c1 (stereo not drawn)	DT40 TDP1 CPT inconclusive, DT40 TDP1 no CPT inconclusive (no result: TDP1 inh)
Cc1ccccc1NC(=O)N1CCCC(c2nc(-c3ccc(C(C)C)cc3)no2)C1 (stereo not drawn)	DT40 TDP1 CPT 16µM, DT40 TDP1 no CPT 35µM (no result: uPA generation)
CN(CCCN(Cc1ccc(Cl)cc1)c1ccc(Br)cn1)C(=S)NCCCc1cnc[nH]1	DT40 TDP1 CPT 13µM, DT40 TDP1 no CPT inconclusive (no result: miR-21 reporter, TDP1 inh, uPA generation)
O=c1[nH]c(CN2CCN(C/C=C/c3ccccc3)CC2)nc2cc(Cl)ccc12	DT40 TDP1 CPT inconclusive, DT40 TDP1 no CPT 20.6µM (no result: uPA generation)
CCN1C(=O)[C@H]2[C@H]3[C@H](O)[C@H](O)C/C(=N/OC[C@@H](O)[C@H]4O[C@H]5OC(C)(C)O[C@H]5[C@@H]4O)[C@@H]3CC[C@@H]2C1=O	none (no result: DT40 TDP1 CPT, DT40 TDP1 no CPT, miR-21 reporter, uPA generation)
O=C(O)c1cc(-c2ccccc2)n(-c2ccc(F)cc2)n1	none (no result: TDP1 inh)
Cc1ccc(S(=O)(=O)N2CCN(C(=O)COC(=O)C3(C)CC3(Cl)Cl)CC2)c(C)c1 (stereo not drawn)	DT40 TDP1 CPT 23.1µM, DT40 TDP1 no CPT inconclusive (no result: miR-21 reporter)
COc1ccccc1-c1nnc(-c2ccc(N3CCOCC3)cc2)o1	DT40 TDP1 CPT inconclusive, DT40 TDP1 no CPT 21µM
O=C(O)CCCC(=O)Nc1ccn(-c2ccccc2)n1	DT40 TDP1 CPT 18µM, DT40 TDP1 no CPT inconclusive
Cc1nc2c(C)cccc2c2c1CCN2c1ccccc1F	DT40 TDP1 CPT 15µM, DT40 TDP1 no CPT 21µM (no result: TDP1 inh)
